Screens: PubChem, several laboratories
Shown are actives, neighbours in structure and some others; about 1.3% of the full set was active somewhere.
PrPC TRFRET: inhibitors of human cell surface prion protein PrPC | P04156 | TR-FRET read-out | inhibition, % at 13.8 µM | hit rate 0.43% among 370,000 | AID 720596; in the data active means inhibition above about 24%
3CLpro inhibitor: SARS-CoV 3CLpro protease inhibition; AID 1706; recombinant SARS-CoV 3CLpro, quenched FRET peptide cleavage; P0C6X7; hit rate 0.14% among 290,000; inhibition, % at 6 µM; in the data active means inhibition above about 12%
CCHF vOTU inh-1: CCHFV vOTU protease inhibition; hit rate 0.55% among 370,000; inhibition, % at 11.5 µM; Pep-AMC fluorescence
PrP UTR inh: inhibition of PrP 5' UTR reporter expression | cell-based PrP 5' UTR mRNA reporter, plate reader | inhibition, % (no concentration beside the values) | hit rate 0.35% among 340,000 | AID 488862; in the data active means inhibition above about 52%
CCHF vOTU inh-2: confirmation of CCHF virus vOTU protease inhibitors. shares compounds with CCHF vOTU inh-1. AID 686976. Recombinant CCHFV vOTU, Pep-AMC fluorescence. hit rate 17% among 1,900. inhibition, % at 11.5 µM
Large screens that a line does not name were inactive (follow-up assays come after a bar, where shown). Unless noted, no stated cut-off is given here; in the data, active means inhibition above about 30%; inactive means the rest.

O=C(N/N=C/c1cccs1)/C(=C/c1ccccc1)NC(=O)c1ccccc1	none
CCC(=O)C(CCN1CCOCC1)(c1ccccc1)c1ccccc1	none (no result: 3CLpro inhibitor)
COC(=O)c1c(NC(=O)c2ccco2)sc(C(=O)N(C)C)c1C	CCHF vOTU inh-1 32 | CCHF vOTU inh-2 inactive
Cc1cccc(NC(=O)CC(=O)Nc2cccc(C)c2)c1	none
COc1ccccc1NC(=O)C(C)OC(=O)c1cccc(-n2cnnn2)c1 (stereo unspecified)	none (no result: 3CLpro inhibitor)
C=COC(=O)CSc1nc(-c2cccs2)ccc1C#N	none
COc1cc(CNc2ncnc3c2ncn3[C@H]2CN(Cc3cccc(C(F)(F)F)c3)C[C@@H](CO)O2)cc(OC)c1OC	CCHF vOTU inh-1 31 (no result: 3CLpro inhibitor, PrP UTR inh) | CCHF vOTU inh-2 inactive
CCOC(=O)C1(C)CCN1C(=O)c1ccccc1C (stereo unspecified)	none (no result: 3CLpro inhibitor, PrP UTR inh)
CCOc1ccc(S(=O)(=O)N2CCCCC2)cc1NC(=O)c1cccnc1OCC	none (no result: 3CLpro inhibitor)
O=C(NC1(O)C(=O)c2ccccc2C1=O)c1ccccc1	CCHF vOTU inh-1 49 | CCHF vOTU inh-2 31
CCOC(=O)N1CCN(c2cc(C)c(C(C)=O)cc2F)CC1	none
Cc1cc2c(s1)c1cnn(Cc3ccc(F)cc3F)c(=O)c1n2C	none (no result: 3CLpro inhibitor, CCHF vOTU inh-1, PrP UTR inh)
NS(=O)(=O)c1ccc(CCNC(=O)CSc2ccc3ccccc3c2)cc1	none
COc1cc(NCCCNC(C)C)c2nccc(C)c2c1	CCHF vOTU inh-1 56.8 (no result: 3CLpro inhibitor) | CCHF vOTU inh-2 inactive
Cc1nnc(N/N=C/c2ccco2)n1N	CCHF vOTU inh-1 88.6 | CCHF vOTU inh-2 inactive
Cc1ccccc1S(=O)(=O)N1[C@@H](c2ccc(Br)cc2)C(C(=O)O)=CC[C@H]1c1ccc(Cl)cc1	CCHF vOTU inh-1 45 (no result: 3CLpro inhibitor) | CCHF vOTU inh-2 inactive
Cc1ccc2[nH]c3c(c2c1)CCc1cn[nH]c1-3	CCHF vOTU inh-1 38 | CCHF vOTU inh-2 inactive
CCOc1ccc(-n2c(=S)sc3c(=O)n(-c4ccc(F)cc4)c(SCC(=O)O)nc32)cc1	CCHF vOTU inh-1 34 | CCHF vOTU inh-2 inactive
O=C1CCN(CC2CCCCC2)C=C1C(=O)c1ccccc1	CCHF vOTU inh-1 32.5 (no result: 3CLpro inhibitor) | CCHF vOTU inh-2 inactive
CCOC(=O)c1oc2c(c1C)C(=O)CCC2	none
CCOc1ccc2noc3c2c1C(=O)c1ccccc1-3	CCHF vOTU inh-1 87 | CCHF vOTU inh-2 37
CCCCN(C=O)c1c(CC)nc2c(OCC(=O)C(C)(C)C)cccn12	CCHF vOTU inh-1 32.1 (no result: 3CLpro inhibitor, PrP UTR inh) | CCHF vOTU inh-2 inactive
COC(=O)c1ccccc1NC(=O)CSc1nnc(-c2ccc(C)cc2)o1	none (no result: PrPC TRFRET, CCHF vOTU inh-1, PrP UTR inh)
Fc1ccc(NC(=S)Nc2cccc3cnccc23)cc1	CCHF vOTU inh-1 50.1 | CCHF vOTU inh-2 64.8
Cc1nnc(N/N=C/c2cccc(OCc3ccc(Cl)c(Cl)c3)c2)n1N	CCHF vOTU inh-1 103.0 | CCHF vOTU inh-2 inactive
Cc1cc(Br)cn2c(Cc3ccccc3C(F)(F)F)c(-c3ccco3)nc12	CCHF vOTU inh-1 30 (no result: 3CLpro inhibitor, PrP UTR inh) | CCHF vOTU inh-2 inactive
COc1ccc([C@@H]2CC=C(C(=O)O)[C@H](c3ccc(Br)cc3)N2S(=O)(=O)c2ccccc2C)cc1	none (no result: 3CLpro inhibitor)
CCCCC(CC)C(=O)Oc1ccc(O)c(C(C)(C)C)c1 (stereo unspecified)	CCHF vOTU inh-1 31 | CCHF vOTU inh-2 inactive
CC(=O)c1cccc(Nc2nc(-c3ccccc3)nc3ccccc23)c1	none
Cn1ccc2c(N3CCCC3)cc3c(c21)C1CCC3O1 (stereo unspecified)	CCHF vOTU inh-1 38 (no result: 3CLpro inhibitor, PrP UTR inh) | CCHF vOTU inh-2 inactive
Cc1cc(NC(=O)C2CC(=O)N(c3ccc(F)cc3)C2)no1 (stereo unspecified)	none
O=C(O)CN1C(=O)/C(=C\c2cc(Br)ccc2OCc2ccc([N+](=O)[O-])cc2)SC1=S	CCHF vOTU inh-1 32 | CCHF vOTU inh-2 inactive
CCOC(=O)c1c(C)[nH]c(C(=O)Cn2nnc(-c3ccccc3)n2)c1C	none
COc1ccccc1NC(=O)c1ccc(NS(=O)(=O)c2ccc(F)c(F)c2F)cc1	CCHF vOTU inh-1 30 | CCHF vOTU inh-2 inactive
COCCn1c(SCC(=O)Nc2ccccc2C(F)(F)F)nc2ccccc2c1=O	none
Cc1ccc(Cc2c(-c3cccc(Br)c3)nc3ccc(Cl)cn23)cc1	CCHF vOTU inh-1 40 (no result: 3CLpro inhibitor, PrP UTR inh) | CCHF vOTU inh-2 inactive
COc1cc(/C=C2\C(=O)N(c3ccc(S(N)(=O)=O)cc3)N=C2C)ccc1OC(=O)c1ccco1	CCHF vOTU inh-1 48 | CCHF vOTU inh-2 inactive
COc1ccccc1NC(=O)c1ccc(Cl)c(S(=O)(=O)NCc2ccco2)c1	CCHF vOTU inh-1 33 (no result: 3CLpro inhibitor) | CCHF vOTU inh-2 inactive
O=C(CCn1nc(-c2ccccc2)c2ccccc2c1=O)Nc1cccnc1	none
CCOc1cc(Br)cc(C(c2c(C(=O)O)[nH]c3ccccc23)c2c(C(=O)O)[nH]c3ccccc23)c1O	CCHF vOTU inh-1 43 | CCHF vOTU inh-2 inactive
COc1cccc(NC(=O)/C=C/c2ccc(S(=O)(=O)N3CCOCC3)cc2)c1	CCHF vOTU inh-1 30 (no result: 3CLpro inhibitor) | CCHF vOTU inh-2 inactive
Cc1cc(S(=O)(=O)N2CCOCC2)ccc1OCC(=O)Nc1ccccc1C(F)(F)F	none
Cc1ccc(S(=O)(=O)/N=C2/NC(=O)/C(=C/c3ccc(Br)o3)S2)cc1	CCHF vOTU inh-1 36.2 | CCHF vOTU inh-2 inactive
CC(C)C[C@H](NC(=O)c1nc[nH]c1C(=O)NC1CCN(C(=O)OC(C)(C)C)CC1)C(=O)OCc1ccccc1	CCHF vOTU inh-1 31 | CCHF vOTU inh-2 inactive
Cn1c(=O)[nH]c(=O)c2c1nc(SCCN1CCCCC1)n2Cc1ccccc1	none
N#C/C(=C/c1ccc([N+](=O)[O-])cc1)C(N)=O	CCHF vOTU inh-1 34 | CCHF vOTU inh-2 inactive
O=S1(=O)NC2c3ccccc3CC2O1 (stereo unspecified)	CCHF vOTU inh-1 37 | CCHF vOTU inh-2 inactive
O=C(N/N=C\C=C\c1ccc2c(c1)OCO2)c1cccnc1	none
CC1OC(C[N+](C)(C)C)CC1O (stereo unspecified)	none (no result: 3CLpro inhibitor)
Nn1cnnc1N/N=C/c1ccc(Cl)cc1Cl	CCHF vOTU inh-1 102 | CCHF vOTU inh-2 inactive
O=C(CCCC(=O)NC1CCCC1)NC1CCCC1	CCHF vOTU inh-1 30.8 | CCHF vOTU inh-2 inactive
COCCn1c(SCC(=O)Nc2cccnc2Cl)nc2ccccc2c1=O	CCHF vOTU inh-1 31 (no result: 3CLpro inhibitor) | CCHF vOTU inh-2 inactive
COc1ccc(CCNC(=O)CCc2cc(OC)c(OC)c(OC)c2)cc1	none
Oc1cc(NCCc2cccnc2)cc2cccnc12	CCHF vOTU inh-1 41 (no result: 3CLpro inhibitor) | CCHF vOTU inh-2 inactive
COc1ccccc1OCCCOc1ccc([N+](=O)[O-])cc1Cl	none
